Compounds without any hit were thinned out: in the full panel of roughly 83,000, 20% have a hit.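 Single-concentration screen, 48 h exposure, 96-well plates. Endpoint: percent growth. Below 10 = active.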 Active and inactive are the calls of the source.
Tests used:
Assay in all cases: NCI-60 one-dose screen, 48 h (100 = growth as untreated, 0 = no growth, -100 = all killed)
Conditions in all cases: 10 µM
SK-MEL-2 melanoma = system: SK-MEL-2 melanoma
EKVX NSCLC = system: EKVX NSCLC
SN12C renal = system: SN12C renal
UO-31 renal = system: UO-31 renal
TK-10 renal = system: TK-10 renal
ACHN renal = system: ACHN renal
A498 renal = system: A498 renal
MOLT-4 leukemia = system: MOLT-4 leukemia
CCRF-CEM leukemia = system: CCRF-CEM leukemia
CAKI-1 renal = system: CAKI-1 renal

Measured: growth

Cc1nn(-c2ccc(-c3ccc(OC(F)(F)F)cc3)cc2)c2nc(Cc3ccccc3)nc(N)c12
inactive: SK-MEL-2 melanoma 87.6% | EKVX NSCLC 72.3% | SN12C renal 62.8% | UO-31 renal 28.3% | TK-10 renal 68.1% | ACHN renal 16.7% | A498 renal 94.2% | MOLT-4 leukemia 68.6%

COc1cc(-c2nn(-c3cccc(NC(=O)CCN4CCN(Cc5ccccc5)CC4)c3)cc2-c2ccncc2)ccc1Cl
inactive: EKVX NSCLC 48.2% | SN12C renal 41.7% | UO-31 renal 15.6% | TK-10 renal 26.1% | ACHN renal 24.1%
active: SK-MEL-2 melanoma -31.2% | A498 renal -8.39% | CCRF-CEM leukemia 4.24% | MOLT-4 leukemia 5.06%

COc1ccc(-c2nn(-c3cccc(Cl)c3)cc2-c2c(C#N)c(=O)n3[nH]c(-c4ccc(C)cc4)nc3c2C#N)cc1
inactive: SK-MEL-2 melanoma 46% | EKVX NSCLC 37.9% | SN12C renal 60.9% | UO-31 renal 34.7% | TK-10 renal 58% | ACHN renal 43.2% | CCRF-CEM leukemia 31.4%
active: MOLT-4 leukemia -23.8%

Fc1ccc2[nH]cc(-c3nc(-c4ccsc4)cs3)c2c1
inactive: SK-MEL-2 melanoma 87.9% | EKVX NSCLC 57.1% | SN12C renal 92.5% | UO-31 renal 74.4% | TK-10 renal 133% | ACHN renal 93.6% | MOLT-4 leukemia 78%

IC(I)I
inactive: SK-MEL-2 melanoma 108% | EKVX NSCLC 102% | SN12C renal 95.1% | UO-31 renal 97.2% | TK-10 renal 107% | ACHN renal 110% | MOLT-4 leukemia 102%

CCn1cc(CNc2ccc(C(=O)Nc3ccc4ccccc4c3)cc2)c(C)n1
active: TK-10 renal 1.78%
inactive: SK-MEL-2 melanoma 61% | EKVX NSCLC 36.5% | SN12C renal 85.7% | UO-31 renal 47.1% | ACHN renal 69.5% | MOLT-4 leukemia 15.5%

O=C(/C=C/C=C/c1c(C2CC2)nc2ccccc2c1-c1ccc(F)cc1)c1cccs1
inactive: EKVX NSCLC 49.3% | SN12C renal 38.1% | TK-10 renal 22.4%
active: SK-MEL-2 melanoma -76.5% | UO-31 renal -43.8% | ACHN renal -42.6% | A498 renal -21.7% | MOLT-4 leukemia 8.46%

NC(N)=N/N=C(\c1ccccc1)C(O)c1ccccc1 (stereo not given)
inactive: SK-MEL-2 melanoma 101% | EKVX NSCLC 103% | SN12C renal 99.6% | UO-31 renal 81.1% | TK-10 renal 94.2% | ACHN renal 109% | CCRF-CEM leukemia 92.7% | MOLT-4 leukemia 99.9%

N#CC1=C(N)Oc2cc(N)ccc2C1c1cccnc1 (stereo not given)
inactive: SK-MEL-2 melanoma 97.4% | EKVX NSCLC 96.5% | SN12C renal 98.5% | UO-31 renal 84.8% | TK-10 renal 119% | ACHN renal 96.7% | A498 renal 93.5% | MOLT-4 leukemia 89.6%

O=C1NC(=O)c2c(CCCSc3nc4ccccc4c(=O)n3CCc3ccccc3)cccc21
inactive: SK-MEL-2 melanoma 105% | EKVX NSCLC 16.3% | SN12C renal 91.7% | UO-31 renal 70.6% | TK-10 renal 124% | ACHN renal 69.9% | CCRF-CEM leukemia 96% | MOLT-4 leukemia 81.3%

COc1cc2c(cc1NC(=O)C(F)(F)F)-c1ccc(NC(=O)C(F)(F)F)cc1C2
inactive: SK-MEL-2 melanoma 105% | EKVX NSCLC 104% | SN12C renal 86.8% | UO-31 renal 102% | TK-10 renal 94.8% | ACHN renal 62.9% | A498 renal 97.7% | CCRF-CEM leukemia 97.6% | MOLT-4 leukemia 105%

O=C(CCCCC(=O)Oc1c(Cl)cc(Cl)cc1[N+](=O)[O-])Oc1c(Cl)cc(Cl)cc1[N+](=O)[O-]
inactive: SK-MEL-2 melanoma 93.6% | EKVX NSCLC 93.2% | SN12C renal 105% | UO-31 renal 87.1% | TK-10 renal 91.3% | ACHN renal 105% | A498 renal 114% | CCRF-CEM leukemia 73.6% | MOLT-4 leukemia 78.1%

CCOC(=O)c1sc2ncnc(Nc3ccc4c(cnn4C(=O)Nc4ccc(C)c(Cl)c4)c3)c2c1C
inactive: SK-MEL-2 melanoma 83.5% | EKVX NSCLC 97.6% | SN12C renal 96.5% | UO-31 renal 94.7% | TK-10 renal 90.8% | ACHN renal 107% | MOLT-4 leukemia 95.6%

COc1ccc(-c2cc(-c3ccccc3)nc(SCCCCCCC(=O)NO)n2)cc1
inactive: SK-MEL-2 melanoma 78% | EKVX NSCLC 74.2% | SN12C renal 79.6% | UO-31 renal 34.3% | TK-10 renal 45.9% | ACHN renal 45.4% | A498 renal 48.7% | MOLT-4 leukemia 14.4%

Cc1c2cnccc2c(C)c2c1oc1ccccc12
inactive: SK-MEL-2 melanoma 112% | EKVX NSCLC 38.3% | SN12C renal 69.1% | UO-31 renal 40.4% | TK-10 renal 48.4% | ACHN renal 58.6% | CCRF-CEM leukemia 62.8%
active: MOLT-4 leukemia 3.5%

C=C(C)[C@@H]1CC[C@]2(COCCC#N)CC[C@]3(C)[C@H](CC[C@@H]4[C@@]5(C)Cc6c([nH]c7ccccc67)C(C)(C)[C@@H]5CC[C@]43C)[C@@H]12
inactive: SK-MEL-2 melanoma 110% | EKVX NSCLC 116% | SN12C renal 98.7% | UO-31 renal 94.2% | TK-10 renal 100% | ACHN renal 95.2% | A498 renal 106% | MOLT-4 leukemia 86.1%

COc1cc(-c2csc(NC(=O)Nc3ccc(Cl)c(C(F)(F)F)c3)n2)cc(OC)c1OC
active: SK-MEL-2 melanoma -14.3% | EKVX NSCLC 2.12% | SN12C renal -11.3% | UO-31 renal -1.04% | TK-10 renal -4.34% | ACHN renal -8.21% | A498 renal -15.7% | MOLT-4 leukemia 2.65%

COc1ccccc1/C=N\N/C(N)=N\N=C\c1ccccc1OC
active: CAKI-1 renal -7% | A498 renal -66.5% | CCRF-CEM leukemia -19.6%
inactive: SK-MEL-2 melanoma 21.4% | EKVX NSCLC 26.1% | SN12C renal 18.4% | UO-31 renal 14.1% | ACHN renal 20.5%

O=C(CCCCNC(=O)c1nc(-c2ccccc2)n(-c2ccccc2)n1)NO
inactive: SK-MEL-2 melanoma 67.6% | EKVX NSCLC 80.7% | SN12C renal 77.9% | UO-31 renal 86.4% | TK-10 renal 56% | ACHN renal 102% | MOLT-4 leukemia 58.1%

CN1CCN(CC(=O)Nc2cccc(-n3cc(-c4ccncc4)c(-c4ccc(Cl)c(O)c4)n3)c2)CC1
inactive: SK-MEL-2 melanoma 28.2% | EKVX NSCLC 63.6% | SN12C renal 64.9% | UO-31 renal 50.2% | TK-10 renal 103% | ACHN renal 44.7% | A498 renal 35.6% | CCRF-CEM leukemia 23.9% | MOLT-4 leukemia 26.4%

C/C(=N\O)c1ccc(NC(=O)CSc2nnc(-c3ccccc3)n2-c2ccccc2)cc1
inactive: SK-MEL-2 melanoma 118% | EKVX NSCLC 91.9% | SN12C renal 72.4% | UO-31 renal 76.2% | ACHN renal 63.7% | CAKI-1 renal 85.6% | A498 renal 92.7% | CCRF-CEM leukemia 92% | MOLT-4 leukemia 95.2%

COc1cc2c(Nc3ccc(S(N)(=O)=O)cc3)ncnc2c(OC)c1OC
inactive: SK-MEL-2 melanoma 92.4% | EKVX NSCLC 100% | SN12C renal 93.5% | UO-31 renal 67.3% | ACHN renal 99.4% | CAKI-1 renal 92% | A498 renal 103% | CCRF-CEM leukemia 92.5% | MOLT-4 leukemia 97.3%

NC1=NC(c2ccccc2)C2=C(N1)/C(=C/c1ccccc1)CCC2 (stereo not given)
inactive: SK-MEL-2 melanoma 87.1% | EKVX NSCLC 95% | SN12C renal 91.6% | UO-31 renal 70.5% | ACHN renal 108% | CAKI-1 renal 93.8% | A498 renal 75% | CCRF-CEM leukemia 91% | MOLT-4 leukemia 77.8%

COc1ccc(/C=C2\CCCC3=C2NC(N)=NC3c2ccc(OC)cc2)cc1 (stereo not given)
inactive: SK-MEL-2 melanoma 98.2% | EKVX NSCLC 92.1% | SN12C renal 86.7% | UO-31 renal 72.8% | ACHN renal 98.3% | CAKI-1 renal 90.1% | A498 renal 84.5% | CCRF-CEM leukemia 87.6%

COc1ccc(C(=O)c2cc3c(OC)c(OC)c(OC)cc3[nH]2)cc1
inactive: SK-MEL-2 melanoma 43.7% | EKVX NSCLC 98.4% | SN12C renal 75.1% | UO-31 renal 56% | ACHN renal 79.4% | CAKI-1 renal 128% | A498 renal 59.9% | CCRF-CEM leukemia 42.8% | MOLT-4 leukemia 50.2%

CN(C)c1ccc(/C=N/NC(=O)c2ccccc2Nc2cccc(C(F)(F)F)c2)cc1
inactive: SK-MEL-2 melanoma 62.3% | EKVX NSCLC 82.2% | SN12C renal 87.6% | UO-31 renal 77.2% | ACHN renal 97.4% | CAKI-1 renal 77.7% | CCRF-CEM leukemia 53.4% | MOLT-4 leukemia 76.7%
active: A498 renal 1.42%

CC(C)=CCC/C(C)=C/CC/C(C)=C/CC/C=C(\C)CC/C=C(\C)CCC(=O)Nc1ccn(C2OC(CO)C(O)C2(F)F)c(=O)n1 (stereo not given)
active: SK-MEL-2 melanoma -4.27% | UO-31 renal 3.33% | ACHN renal 6.71% | CAKI-1 renal -20.9% | A498 renal -44.9% | CCRF-CEM leukemia -6.58% | MOLT-4 leukemia -14.2%
inactive: EKVX NSCLC 34.6% | SN12C renal 15.3%

COc1ccc(Cl)cc1Nc1nc(C(F)(F)F)ccc1C(=O)N/N=C/c1ccc(Cl)cc1
inactive: SK-MEL-2 melanoma 26.4% | EKVX NSCLC 56.6% | SN12C renal 49% | UO-31 renal 18.8% | ACHN renal 36.8% | CAKI-1 renal 13.3%
active: A498 renal -35.2% | CCRF-CEM leukemia 1.78% | MOLT-4 leukemia 1.89%
